How the values were obtained:
Assay in all cases: SPOT peptide array binding signal intensity (averaged, normalized) (arbitrary units (background-subtracted, floor 0; scale differs between SH3 domains)); higher = stronger binding of the SH3 domain to the peptide
[1] = biological target: AgAbp1
How it was run: (§1)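 Binding signal refers to normalized, background-subtracted spot intensity averaged over replicates, expressed in arbitrary units that differ between domains. GST-fused SH3 domains from four yeast species were incubated at 10 μg/ml overnight at 4°C on cellulose membranes of synthetic 15-mer peptides with cysteines replaced by serines. Bound protein was detected with anti-GST antibody, an HRP anti-mouse secondary and luminol, and quantified with Genespotter.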

[2] = biological target: AgBbc1
How it was run: as §1

[3] = biological target: AgBem1-D1
How it was run: as §1

[4] = biological target: AgBzz1-D1
How it was run: as §1

[5] = biological target: AgBzz1-D2
How it was run: as §1

[6] = biological target: AgCyk3
How it was run: as §1

[7] = biological target: AgFus1
How it was run: as §1

[8] = biological target: AgHof1
How it was run: as §1

[9] = biological target: AgHse1
How it was run: as §1

[10] = biological target: AgLsb1
How it was run: as §1

[11] = biological target: AgLsb4
How it was run: as §1

[12] = biological target: AgMyo5
How it was run: as §1

[13] = biological target: AgNbp2
How it was run: as §1

[14] = biological target: AgRvs167
How it was run: as §1

[15] = biological target: AgSho1
How it was run: as §1

[16] = biological target: AgSla1-D1-D2
How it was run: as §1

[17] = biological target: AgSla1-D3
How it was run: as §1

[18] = biological target: CaAbp1-D1
How it was run: as §1

[19] = biological target: CaAbp1-D2
How it was run: as §1

[20] = biological target: CaBbc1
How it was run: as §1

[21] = biological target: CaBem1-D1
How it was run: as §1

[22] = biological target: CaBzz1-D1
How it was run: as §1

[23] = biological target: CaBzz1-D2
How it was run: as §1

[24] = biological target: CaCyk3
How it was run: as §1

[25] = biological target: CaFus1
How it was run: as §1

[26] = biological target: CaHof1
How it was run: as §1

[27] = biological target: CaHse1
How it was run: as §1

[28] = biological target: CaLsb1
How it was run: as §1

[29] = biological target: CaLsb4
How it was run: as §1

[30] = biological target: CaMyo5
How it was run: as §1

[31] = biological target: CaNbp2
How it was run: as §1

[32] = biological target: CaRvs167
How it was run: as §1

[33] = biological target: CaRvs167-3
How it was run: as §1

[34] = biological target: CaSho1
How it was run: as §1

[35] = biological target: CaSla1-D1-D2
How it was run: as §1

[36] = biological target: CaSla1-D3
How it was run: as §1

[37] = biological target: ScAbp1
How it was run: as §1

[38] = biological target: ScBbc1
How it was run: as §1

[39] = biological target: ScBem1-D1
How it was run: as §1

[40] = biological target: ScBzz1-D1
How it was run: as §1

[41] = biological target: ScBzz1-D2
How it was run: as §1

[42] = biological target: ScCyk3
How it was run: as §1

[43] = biological target: ScFus1
How it was run: as §1

[44] = biological target: ScHof1
How it was run: as §1

[45] = biological target: ScHse1
How it was run: as §1

[46] = biological target: ScLsb1
How it was run: as §1

[47] = biological target: ScLsb2
How it was run: as §1

[48] = biological target: ScLsb3
How it was run: as §1

[49] = biological target: ScLsb4
How it was run: as §1

[50] = biological target: ScMyo3
How it was run: as §1

[51] = biological target: ScMyo5
How it was run: as §1

[52] = biological target: ScNbp2
How it was run: as §1

[53] = biological target: ScPex13
How it was run: as §1

[54] = biological target: ScRvs167
How it was run: as §1

[55] = biological target: ScSho1
How it was run: as §1

[56] = biological target: ScSla1-D1-D2
How it was run: as §1

[57] = biological target: ScSla1-D3
How it was run: as §1

[58] = biological target: SpAbp1-D1
How it was run: as §1

[59] = biological target: SpBbc1
How it was run: as §1

[60] = biological target: SpBzz1-D1
How it was run: as §1

[61] = biological target: SpBzz1-D2
How it was run: as §1

[62] = biological target: SpCyk3
How it was run: as §1

[63] = biological target: SpHof1
How it was run: as §1

[64] = biological target: SpHof1-2
How it was run: as §1

[65] = biological target: SpHof1-3
How it was run: as §1

[66] = biological target: SpHse1
How it was run: as §1

[67] = biological target: SpLsb1
How it was run: as §1

[68] = biological target: SpLsb4
How it was run: as §1

[69] = biological target: SpMyo1
How it was run: as §1

[70] = biological target: SpNbp2
How it was run: as §1

[71] = biological target: SpPex13
How it was run: as §1

[72] = biological target: SpRvs167
How it was run: as §1

[73] = biological target: SpSla1-D1-D2
How it was run: as §1

[74] = biological target: SpSla1-D3
How it was run: as §1

B1: unnamed (peptide)
chain: QPWTDQFEKLEKEVS
[1]
  SPOT peptide array binding signal intensity: ≤ 0
[2]
  SPOT peptide array binding signal intensity: ≤ 0
[3]
  SPOT peptide array binding signal intensity: 15
[4]
  SPOT peptide array binding signal intensity: ≤ 0
[5]
  SPOT peptide array binding signal intensity: 22
[6]
  SPOT peptide array binding signal intensity: 1.5
[7]
  SPOT peptide array binding signal intensity: ≤ 0
[8]
  SPOT peptide array binding signal intensity: ≤ 0
[9]
  SPOT peptide array binding signal intensity: 26
[10]
  SPOT peptide array binding signal intensity: ≤ 0
[11]
  SPOT peptide array binding signal intensity: ≤ 0
[12]
  SPOT peptide array binding signal intensity: 1.5
[13]
  SPOT peptide array binding signal intensity: ≤ 0
[14]
  SPOT peptide array binding signal intensity: 0.167
[15]
  SPOT peptide array binding signal intensity: ≤ 0
[16]
  SPOT peptide array binding signal intensity: ≤ 0
[17]
  SPOT peptide array binding signal intensity: ≤ 0
[18]
  SPOT peptide array binding signal intensity: ≤ 0
[19]
  SPOT peptide array binding signal intensity: ≤ 0
[20]
  SPOT peptide array binding signal intensity: 3.5
[21]
  SPOT peptide array binding signal intensity: ≤ 0
[22]
  SPOT peptide array binding signal intensity: ≤ 0
[23]
  SPOT peptide array binding signal intensity: ≤ 0
[24]
  SPOT peptide array binding signal intensity: ≤ 0
[25]
  SPOT peptide array binding signal intensity: ≤ 0
[26]
  SPOT peptide array binding signal intensity: 0.5
[27]
  SPOT peptide array binding signal intensity: ≤ 0
[28]
  SPOT peptide array binding signal intensity: 0.5
[29]
  SPOT peptide array binding signal intensity: ≤ 0
[30]
  SPOT peptide array binding signal intensity: ≤ 0
[31]
  SPOT peptide array binding signal intensity: 23
[32]
  SPOT peptide array binding signal intensity: 1.33
[33]
  SPOT peptide array binding signal intensity: 0.5
[34]
  SPOT peptide array binding signal intensity: ≤ 0
[35]
  SPOT peptide array binding signal intensity: ≤ 0
[36]
  SPOT peptide array binding signal intensity: ≤ 0
[37]
  SPOT peptide array binding signal intensity: 1
[38]
  SPOT peptide array binding signal intensity: 4.75
[39]
  SPOT peptide array binding signal intensity: ≤ 0
[40]
  SPOT peptide array binding signal intensity: 21
[41]
  SPOT peptide array binding signal intensity: 11
[42]
  SPOT peptide array binding signal intensity: ≤ 0
[43]
  SPOT peptide array binding signal intensity: ≤ 0
[44]
  SPOT peptide array binding signal intensity: ≤ 0
[45]
  SPOT peptide array binding signal intensity: 67
[46]
  SPOT peptide array binding signal intensity: ≤ 0
[47]
  SPOT peptide array binding signal intensity: ≤ 0
[48]
  SPOT peptide array binding signal intensity: ≤ 0
[49]
  SPOT peptide array binding signal intensity: 3
[50]
  SPOT peptide array binding signal intensity: 0.5
[51]
  SPOT peptide array binding signal intensity: 0.75
[52]
  SPOT peptide array binding signal intensity: ≤ 0
[53]
  SPOT peptide array binding signal intensity: 181
[54]
  SPOT peptide array binding signal intensity: 1
[55]
  SPOT peptide array binding signal intensity: ≤ 0
[56]
  SPOT peptide array binding signal intensity: ≤ 0
[57]
  SPOT peptide array binding signal intensity: 16.2
[58]
  SPOT peptide array binding signal intensity: ≤ 0
[59]
  SPOT peptide array binding signal intensity: 1.5
[60]
  SPOT peptide array binding signal intensity: ≤ 0
[61]
  SPOT peptide array binding signal intensity: ≤ 0
[62]
  SPOT peptide array binding signal intensity: ≤ 0
[63]
  SPOT peptide array binding signal intensity: ≤ 0
[64]
  SPOT peptide array binding signal intensity: ≤ 0
[65]
  SPOT peptide array binding signal intensity: ≤ 0
[66]
  SPOT peptide array binding signal intensity: 15.5
[67]
  SPOT peptide array binding signal intensity: ≤ 0
[68]
  SPOT peptide array binding signal intensity: ≤ 0
[69]
  SPOT peptide array binding signal intensity: ≤ 0
[70]
  SPOT peptide array binding signal intensity: ≤ 0
[71]
  SPOT peptide array binding signal intensity: ≤ 0
[72]
  SPOT peptide array binding signal intensity: ≤ 0
[73]
  SPOT peptide array binding signal intensity: 3
[74]
  SPOT peptide array binding signal intensity: ≤ 0

B2: unnamed (peptide)
chain: VPVAPPPPPASLGQS
[61]
  SPOT peptide array binding signal intensity: 1.25
[62]
  SPOT peptide array binding signal intensity: ≤ 0
[63]
  SPOT peptide array binding signal intensity: ≤ 0
[64]
  SPOT peptide array binding signal intensity: ≤ 0
[65]
  SPOT peptide array binding signal intensity: 0.5
[66]
  SPOT peptide array binding signal intensity: 1
[67]
  SPOT peptide array binding signal intensity: ≤ 0
[68]
  SPOT peptide array binding signal intensity: ≤ 0
[69]
  SPOT peptide array binding signal intensity: 49.8
[70]
  SPOT peptide array binding signal intensity: 1.5
[71]
  SPOT peptide array binding signal intensity: ≤ 0
[72]
  SPOT peptide array binding signal intensity: 3.33
[73]
  SPOT peptide array binding signal intensity: ≤ 0
[74]
  SPOT peptide array binding signal intensity: ≤ 0

B3: unnamed (peptide)
chain: FPPKRKPLLRPQRSD
[1]
  SPOT peptide array binding signal intensity: 766
[2]
  SPOT peptide array binding signal intensity: 332
[3]
  SPOT peptide array binding signal intensity: 170
[4]
  SPOT peptide array binding signal intensity: 59
[5]
  SPOT peptide array binding signal intensity: 81
[6]
  SPOT peptide array binding signal intensity: 3.5
[7]
  SPOT peptide array binding signal intensity: 303
[8]
  SPOT peptide array binding signal intensity: 156
[9]
  SPOT peptide array binding signal intensity: 294
[10]
  SPOT peptide array binding signal intensity: 26.5
[11]
  SPOT peptide array binding signal intensity: 33.5
[12]
  SPOT peptide array binding signal intensity: ≤ 0
[13]
  SPOT peptide array binding signal intensity: 590
[14]
  SPOT peptide array binding signal intensity: 9
[15]
  SPOT peptide array binding signal intensity: 45
[16]
  SPOT peptide array binding signal intensity: 230
[17]
  SPOT peptide array binding signal intensity: 5
[18]
  SPOT peptide array binding signal intensity: 1450
[19]
  SPOT peptide array binding signal intensity: 2460
[20]
  SPOT peptide array binding signal intensity: 793
[21]
  SPOT peptide array binding signal intensity: 934
[22]
  SPOT peptide array binding signal intensity: 257
[23]
  SPOT peptide array binding signal intensity: 135
[24]
  SPOT peptide array binding signal intensity: 292
[25]
  SPOT peptide array binding signal intensity: 589
[26]
  SPOT peptide array binding signal intensity: 1.25
[27]
  SPOT peptide array binding signal intensity: 57.2
[28]
  SPOT peptide array binding signal intensity: ≤ 0
[29]
  SPOT peptide array binding signal intensity: 1020
[30]
  SPOT peptide array binding signal intensity: 12
